Test systems include NCI-H23 lung; NCI-H322M lung; HOP-62 NSCLC; NCI-H460 lung; HOP-92 NSCLC; NCI-H522 lung; A549/ATCC NSCLC; 786-0 renal; COLO 205 colon; DU-145 prostate; K-562 leukemia; MALME-3M melanoma; MDA-MB-231 breast; RXF 393 renal; SF-268 CNS; SF-295 CNS; SF-539 CNS; UACC-257 melanoma; M14 melanoma; HCT-15 colon.
Common to all, as to test: NCI-60 one-dose screen, 48 h (100 = growth as untreated, 0 = no growth, -100 = all killed)
Details in all cases: 10 µM unless noted

This is part of a sample that, as a whole, favours compounds with a hit. Of some 83,000 tested, about 20% had one in any assay.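 Each cell line was grown in a 96-well plate and treated with one concentration of compound for 48 hours. Values below 10 were considered active.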 A number with no mark means an inactive call. Activity calls are given as the source filed them.

As for `CCN1C(=O)N(CC)C2C1NC(=S)N2/N=C/C=C/c1ccccc1OC` (stereo not given), the growth is 24.3% in the assay on NCI-H23 lung; 43.9% with NCI-H322M lung; 44.4% in the assay with HOP-62 NSCLC; 5.86% (active) in the assay with NCI-H460 lung; 18.4% in the assay with HOP-92 NSCLC; 4.46% (active) in the assay with NCI-H522 lung. For the same compound, the growth was 22.5% in the assay with A549/ATCC NSCLC; 20.2% with 786-0 renal; -46.2% (active) in the assay on COLO 205 colon; 9.85% (active) in the assay on DU-145 prostate; 9.29% (active) in the assay on K-562 leukemia; 55.1% in the assay with MALME-3M melanoma. The growth with MDA-MB-231 breast was 13.3%; with RXF 393 renal it was 35.3%; with SF-268 CNS it was 26.7%; in the assay on SF-295 CNS, 11.1%; with SF-539 CNS, -8.21% (active); in the assay with UACC-257 melanoma, 71.9%. The results for the growth in the assay on M14 melanoma and in the assay with HCT-15 colon were 7.43% (active) and 9.07% (active), respectively.
On to `O=C(Nc1ccc(N2CCNCC2)cc1)c1[nH]ncc1Nc1cc(Oc2ccccc2)ncn1`, for which the growth was 20.6% with NCI-H23 lung; -5.19% (active) with NCI-H322M lung; 3.29% (active) in the assay on HOP-62 NSCLC; -47.1% (active) in the assay with NCI-H460 lung; -21% (active) with HOP-92 NSCLC; 8.05% (active) with NCI-H522 lung. Besides, the growth was -49.8% (active) in the assay on A549/ATCC NSCLC; 2.25% (active) with 786-0 renal; -49.1% (active) in the assay on COLO 205 colon; 15.9% in the assay with DU-145 prostate; 8.34% (active) in the assay with K-562 leukemia; 58.4% in the assay with MALME-3M melanoma. Also, the growth is -20.9% (active) in the assay with MDA-MB-231 breast; -89.2% (active) in the assay with RXF 393 renal; 35% in the assay with SF-268 CNS; -70.2% (active) in the assay with SF-295 CNS; -46.2% (active) in the assay on SF-539 CNS; 29.7% in the assay on UACC-257 melanoma. Moreover, the growth was 12.9% in the assay with M14 melanoma and -35.9% (active) in the assay with HCT-15 colon.
As for `O=c1oc2ccc(-c3ccc(F)cc3F)cc2c(=O)n1-c1ccc(Cl)c(C(F)(F)F)c1`, the growth is 6.77% (active) in the assay on NCI-H23 lung; 13.1% in the assay with NCI-H322M lung; 6.97% (active) in the assay with HOP-62 NSCLC; 5.36% (active) in the assay with NCI-H460 lung; -29.4% (active) in the assay with HOP-92 NSCLC; -12.4% (active) in the assay with NCI-H522 lung. The growth is 7.35% (active) in the assay on A549/ATCC NSCLC; 17.4% with 786-0 renal; 77.1% in the assay on COLO 205 colon; 21% with DU-145 prostate; 10.9% in the assay on K-562 leukemia; 3.35% (active) in the assay with MALME-3M melanoma. Further, the growth with MDA-MB-231 breast was 56%; in the assay on RXF 393 renal, -3.32% (active); in the assay on SF-268 CNS, 14.5%; in the assay on SF-295 CNS, 17.4%; in the assay on SF-539 CNS it was 29.4%; with UACC-257 melanoma it was -9.78% (active). In addition, the growth is 21.5% in the assay with M14 melanoma and 15.8% in the assay on HCT-15 colon.
As for `O=c1cc(-c2ccccc2)oc2cc(OCc3cn(Cc4ccc(F)cc4)nn3)cc(OCc3cn(Cc4ccc(F)cc4)nn3)c12`, the growth was 29.2% with NCI-H23 lung; 43.5% in the assay on NCI-H322M lung; 12.4% in the assay on HOP-62 NSCLC; 2.98% (active) with NCI-H460 lung; -18% (active) in the assay with HOP-92 NSCLC; 17.6% in the assay on NCI-H522 lung. Also, the growth was 23.2% in the assay with A549/ATCC NSCLC; 1.13% (active) in the assay on 786-0 renal; 68.4% in the assay on COLO 205 colon; 40% in the assay on DU-145 prostate; 45.5% in the assay with K-562 leukemia; 15.2% in the assay with MALME-3M melanoma. Moreover, the growth in the assay on MDA-MB-231 breast is 9.1% (active); in the assay on RXF 393 renal, -8.05% (active); in the assay with SF-268 CNS, 21.8%; in the assay with SF-295 CNS, 38.9%; with SF-539 CNS it was -10.5% (active); with UACC-257 melanoma, 46.4%. The growth is 56.8% in the assay on M14 melanoma and 73.5% in the assay on HCT-15 colon.
Turning to `COc1ccc2oc(=O)cc(Cn3cc(Cn4cnc5c4c(=O)n(C)c(=O)n5C)nn3)c2c1`, the growth with NCI-H23 lung is 101%; with NCI-H322M lung, 101%; with HOP-62 NSCLC, 101%; with NCI-H460 lung, 105%; in the assay on HOP-92 NSCLC, 104%; with NCI-H522 lung it was 98.6%. For the same compound, the growth in the assay with A549/ATCC NSCLC is 103%; in the assay with 786-0 renal, 98%; with COLO 205 colon, 110%; in the assay with DU-145 prostate it was 105%; in the assay on K-562 leukemia it was 103%; in the assay on MALME-3M melanoma it was 91.5%. Also, the growth is 98% in the assay with MDA-MB-231 breast; 120% with RXF 393 renal; 100% in the assay with SF-268 CNS; 102% in the assay with SF-295 CNS; 94% in the assay with SF-539 CNS; 98% with UACC-257 melanoma. The growth in the assay with M14 melanoma is 100%; in the assay with HCT-15 colon, 105%.
In the case of `COc1cccc(C(=O)NC(c2ccc(C)cc2)c2cc(Cl)c3cccnc3c2O)c1` (stereo not given), the growth is 28.7% in the assay with NCI-H23 lung; 9.1% (active) in the assay with NCI-H322M lung; 9.9% (active) in the assay on HOP-62 NSCLC; 0.0612% (active) in the assay with NCI-H460 lung; 31.8% with HOP-92 NSCLC; 9.38% (active) with NCI-H522 lung. Moreover, the growth in the assay on A549/ATCC NSCLC was 6.84% (active); in the assay on 786-0 renal, 6.38% (active); with COLO 205 colon it was 14.4%; with DU-145 prostate, 15.3%; in the assay on K-562 leukemia it was 7.41% (active); with MALME-3M melanoma, -1.84% (active). Besides, the growth in the assay with MDA-MB-231 breast is 31.2%; with RXF 393 renal, 9.4% (active); in the assay with SF-268 CNS, 6.71% (active); with SF-295 CNS, -0.279% (active); in the assay with SF-539 CNS it was 1.97% (active); in the assay on UACC-257 melanoma, -7.2% (active). Further, the growth is -13.9% (active) in the assay with M14 melanoma and 28.1% with HCT-15 colon.
`Clc1ccc(Nc2nnc(-c3ccc4c(c3)OCO4)o2)cc1`: the growth in the assay on NCI-H23 lung was 101%; in the assay on NCI-H322M lung, 98.9%; with HOP-62 NSCLC, 114%; in the assay on NCI-H460 lung it was 103%; in the assay on HOP-92 NSCLC, 99.8%; in the assay on NCI-H522 lung, 80.9%. Also, the growth in the assay on A549/ATCC NSCLC is 97.8%; in the assay on 786-0 renal, 97.9%; with COLO 205 colon it was 107%; in the assay with DU-145 prostate it was 98.9%; with K-562 leukemia, 62.4%; with MALME-3M melanoma it was 99%. In addition, the growth in the assay on MDA-MB-231 breast is 108%; in the assay with RXF 393 renal, 130%; in the assay on SF-268 CNS, 107%; with SF-295 CNS, 115%; in the assay with SF-539 CNS, 104%; with UACC-257 melanoma it was 100%. Moreover, the growth in the assay on M14 melanoma is 102%; in the assay with HCT-15 colon it was 95.8%.
As to `O=C1c2cc(Cl)ccc2Oc2cc([N+](=O)[O-])ccc2N1c1ccc(F)cc1F`, the growth in the assay on NCI-H23 lung was 94.1%; with NCI-H322M lung it was 92.5%; in the assay on HOP-62 NSCLC, 87.8%; in the assay with NCI-H460 lung, 93.2%; with HOP-92 NSCLC it was 98.9%; in the assay with NCI-H522 lung it was 49.9%. The growth is 66.7% with A549/ATCC NSCLC; 93.6% in the assay with 786-0 renal; 96.5% with COLO 205 colon; 89.8% in the assay on DU-145 prostate; 78.8% in the assay with K-562 leukemia; 103% with MALME-3M melanoma. For the same compound, the growth in the assay on MDA-MB-231 breast is 83%; in the assay with RXF 393 renal, 89.6%; with SF-268 CNS, 72.9%; with SF-295 CNS, 94.6%; in the assay on SF-539 CNS, 96.7%; in the assay with UACC-257 melanoma it was 91%. Further, the growth is 99.2% in the assay with M14 melanoma and 86.9% with HCT-15 colon.

The values are drawn from PubChem BioAssay (NCI).
